The values that follow come from PubChem BioAssay AID2551 (National Center for Advancing Translational Sciences (NCATS), 2010).

Molecules are shown by their SMILES. About 17,000 (5.5%) of roughly 310,000 compounds were called active. Inconclusive results (about 11%) are left out. The call rests on the fitted dose curve; in most records, active means well fitted inhibition curve with a large enough effect; inconclusive means small, poorly fitted or top-dose-only effect, or effect the other way; inactive means no such curve, though single readings can be large or run the other way. The list comes from a sample in which actives are over-represented; it also holds similar structures and randomly drawn compounds.
On the % scale 0 is the no-effect control and ±100 the full control effect; potency means the concentration at half of the fitted maximal effect.

For this experiment, the target named is Nuclear receptor ROR-gamma (Mus musculus) (UniProt P51450). Description: qHTS for inhibitors of ROR gamma transcriptional activity. Further: nearly all actives have a fitted effect of over 60% in size. The note with it: Drosophila S2 Gal4-RORgamma UAS-luciferase reporter, 20 h; series mostly up to 53.6 µM; activity change, negative = inhibition: at the top concentration. Summed up: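 ROR gamma transcriptional activity was tracked as Gal4-UAS luciferase output in stably transfected Drosophila Schneider cells, with compound added 1 hr before 700 uM copper sulfate induction and a 20 hr ambient-temperature incubation.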
Chain of Nuclear receptor ROR-gamma (Mus musculus) (P51450 whole entry, looked up, the tested form may be a part): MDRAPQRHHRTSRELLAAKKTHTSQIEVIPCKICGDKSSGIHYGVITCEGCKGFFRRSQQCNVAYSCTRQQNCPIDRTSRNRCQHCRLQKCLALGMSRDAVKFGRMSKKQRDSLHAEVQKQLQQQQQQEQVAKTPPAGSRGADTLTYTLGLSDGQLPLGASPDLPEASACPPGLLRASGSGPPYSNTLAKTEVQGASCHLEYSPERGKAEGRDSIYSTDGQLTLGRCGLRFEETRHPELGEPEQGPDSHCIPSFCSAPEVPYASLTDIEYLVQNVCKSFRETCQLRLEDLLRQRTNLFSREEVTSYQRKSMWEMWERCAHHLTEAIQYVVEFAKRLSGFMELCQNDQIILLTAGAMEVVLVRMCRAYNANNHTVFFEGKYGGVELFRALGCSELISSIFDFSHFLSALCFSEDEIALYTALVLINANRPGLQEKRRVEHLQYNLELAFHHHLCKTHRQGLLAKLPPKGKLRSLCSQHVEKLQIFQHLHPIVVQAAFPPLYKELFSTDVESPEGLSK
On the technique in general: qHTS replaces the single test concentration by a dilution series.
With `Cc1nc2ccc(C(=O)N/N=C/c3ccc(O)cc3)cc2[nH]1`, the “activity change, negative = inhibition” value is 1.66% (inactive).
For `Cc1ccc(C(=O)NC2CCN(C(=O)Nc3ccc(F)cc3)CC2)cc1`, the “activity change, negative = inhibition” value is 3.29% (inactive).
The same measure, in the same setting: then `O=C(Nc1cccnc1)c1cc(Cl)ccc1Cl`, with -7.73% (inactive); and `Cc1occc1C(=O)Nc1nnc(C2CCCCC2)s1`, with 0% [at 10 µM] (inactive).
`Cc1[nH]c2ccccc2c1CCN(Cc1cccs1)C(=S)NC(C)(C)C`: the “activity change, negative = inhibition” value was 3.01% (inactive).
`Cc1cc(C)cc(NC(=O)C2CCCN2S(=O)(=O)c2cccc3cccnc23)c1` (stereo not drawn): the “activity change, negative = inhibition” value was -19.2% (inactive).
Regarding `CCCC(=O)N(CCN1CCOCC1)c1nc2ccc(OCC)cc2s1`, the “activity change, negative = inhibition” value was 4.81% (inactive).
With `CC1(C)C2CC=C(/C=N/NC(=O)C3CC3)C1C2` (stereo not drawn), the “activity change, negative = inhibition” value was 3.41% (inactive).
Regarding `O=C(N/N=C/c1ccc(OC(=O)c2ccccc2Cl)cc1)c1ccc(O)cc1`, the “activity change, negative = inhibition” value was -20.7% (inactive).
Regarding `COc1cc(CO)ccc1OCC(=O)Nc1cccc2ccccc12`, the “activity change, negative = inhibition” value is 6.69% (inactive).
With `CCCn1nc(NC(=O)C(C)C)c2cc3cc(OC)ccc3nc21`, the “activity change, negative = inhibition” value is 5.01% (inactive).
Take `Cn1sc(NC(=O)c2ccccc2)nc1=O`: the “activity change, negative = inhibition” value is 4.29% (inactive).
Take `Cn1c(CSCC(=O)Nc2ccccc2)nnc1SCc1ccccc1`: the “activity change, negative = inhibition” value is 5.44% (inactive).
In the case of `CCC(C)N1CC(=O)N2Cc3[nH]c4ccccc4c3C[C@H]2C1=O` (stereo partly drawn), the “activity change, negative = inhibition” value was -15.5% (inactive).
Consider `O=C(N/N=C\c1cccc(Br)c1)c1ccccc1-n1cccc1`, for which the “activity change, negative = inhibition” value is -2.2% (inactive).
As to `O=C(NCCc1ccc(Cl)cc1)c1cccc(N2CCCC2=O)c1`, the “activity change, negative = inhibition” value was 41.2% (inactive).
Consider `Brc1ccc(-c2csc(N/N=C/c3ccc4c(c3)OCO4)n2)cc1`, for which the Potency was 10000 nM (active).
On to `C=CCn1c(C)cc(C2=NNC(=NCC)SC2)c1C`, for which the Potency was 562 nM (active).
Regarding `CC(=O)c1ccc(N2CCN(CC(=O)Nc3ccccc3N3CCOCC3)CC2)cc1`, the “activity change, negative = inhibition” value is 32.1% (inactive).
For the molecule `OCC1(CCOc2ccccc2)CCN(Cc2cn[nH]c2-c2ccccc2)CC1`, the “activity change, negative = inhibition” value was 18.3% (inactive).
For `Cc1ccc(-c2nc(C)sc2CC(=O)O)cc1`, the “activity change, negative = inhibition” value is -0.336% (inactive).
Still for that read-out and setting: under `CCCn1c(C(Cc2ccccc2)NC(=O)COC)nc2ccccc21` (stereo not drawn) stands -6.17% (inactive).
Consider `O=C1CCC(C(=O)Nc2ccc(OC(F)F)cc2)N1` (stereo not drawn), for which the “activity change, negative = inhibition” value is 5.33% (inactive).
For the molecule `COc1ccccc1C(=O)NC(=S)NC12CC3CC(CC(C3)C1)C2`, the “activity change, negative = inhibition” value is -11% (inactive).
Regarding `COc1ccc(S(=O)(=O)N2CCOC2CNC(=O)C(=O)NCc2ccncc2)cc1OC` (stereo not drawn), the “activity change, negative = inhibition” value is -23.5% (inactive).
Regarding `Cc1cccc(NC(=O)c2cccc(C(=O)Nc3cccc(C)c3C)n2)c1C`, the activity change, negative = inhibition is -10.9% [at 1.91 µM] (inactive).
As to `CN(C)S(=O)(=O)c1cccc(NC(=S)N/N=C/C(=O)c2ccccc2)c1`, the “activity change, negative = inhibition” value is 21.3% (inactive).
On the same count and under the same terms, then `Cc1cc(C)cc(NC(=O)NC2CCCCCCC2)c1`, with 19.2% (inactive).
Turning to `CC(C)c1nc2cc(C(=O)NC(C)c3cnn(C)c3)ccc2o1` (stereo not drawn), the “activity change, negative = inhibition” value is 7.34% (inactive).
`CC(C)=C(NC(=O)c1ccccc1)C(=O)N/N=C(\C)c1ccccc1O`: the Potency was 891 nM (active).
As to `Cc1cccc(-c2nc3ccc(C(=O)NCCN4CCN(C)CC4)cc3nc2-c2cccc(C)c2)c1`, the Potency was 12600 nM (active).
For `CCN(CC)c1ccc(/C=N/NC(=O)c2cnccn2)c(O)c1`, the Potency was 1580 nM (active).
On to `O=C(COc1ccc(-c2ccccc2)cc1)NN=C1CCCC1`, for which the “activity change, negative = inhibition” value was -25.1% (inactive).
For `COc1ccc(N2CCN(CCNC(=O)Nc3cc(Cl)ccc3Cl)CC2)cc1`, the “activity change, negative = inhibition” value is -9.76% (inactive).
As for `Cc1scc(C(=O)NNC(=S)NCc2ccccc2)c1C`, the Potency is 2000 nM (active).
With `CNC(=O)[C@]1(C(F)(F)F)C[C@H](CCc2ccccc2)CCCO1`, the “activity change, negative = inhibition” value is 42.9% (inactive).
For the molecule `O=C(CN1CCN(c2ccc(O)cc2)CC1)Nc1ccc(-c2ccccc2)cc1`, the “activity change, negative = inhibition” value is -1.13% (inactive).
As for `CN(c1ccccc1)S(=O)(=O)c1cc(C(=O)Nc2nc3ccccc3[nH]2)ccc1Cl`, the Potency is 2820 nM (active).
Take `O=S(=O)(/N=C(/Nc1ccccn1)c1ccccc1)c1ccc(Cl)cc1`: the “activity change, negative = inhibition” value was 38.3% (inactive).
For `CCCCc1ccc(NC(=O)NCc2cccnc2)cc1`, the “activity change, negative = inhibition” value is 26.2% (inactive).
As to `O=C(NCCCN1CCOCC1)c1cc(-c2ccccc2F)no1`, the “activity change, negative = inhibition” value was 16.6% (inactive).
The same measure, in the same setting: under `CCOc1ccc(NC(=O)CSc2nncn2C)cc1` stands 6.27% (inactive).
Consider `CC(C)c1nc2ccc(C(=O)O)cc2[nH]1`, for which the Potency was 8910 nM (active).
In the case of `O=C(C1CCCN(S(=O)(=O)c2ccccc2)C1)N1CCN(c2ccc(F)cc2)CC1` (stereo not drawn), the “activity change, negative = inhibition” value was 16.8% (inactive).
With `CCCCC(=O)Nc1cc(C)c2c(=O)oc3ccccc3c2n1`, the “activity change, negative = inhibition” value is 3.53% (inactive).
With `O=C(NC1CCN(Cc2ccccc2)CC1)c1ccccc1F`, the “activity change, negative = inhibition” value is -14.8% (inactive).
As to `CC(CCc1ccccc1)NC(=O)c1cnc(Cl)c(Cl)c1` (stereo not drawn), the “activity change, negative = inhibition” value was 10.2% (inactive).
As for `CCc1ccc(NC(=O)CN2C(=O)COc3ccc(S(=O)(=O)N4CCCC4)cc32)cc1`, the “activity change, negative = inhibition” value is 14.7% (inactive).
`COC(=O)c1ccc(NC(=S)NN2CCOCC2)cc1`: the “activity change, negative = inhibition” value was 31.5% (inactive).
Take `CC(Sc1nnc2c(n1)C1CCC2(C)C1(C)C)C(=O)Nc1ccccc1` (stereo not drawn): the “activity change, negative = inhibition” value is 8.52% (inactive).
For `CCN(CC)c1ccc(/C=N/Nc2nc(C)cc(C)n2)c(O)c1`, the Potency was 1780 nM (active).
Regarding `CCC1C/C(=C/c2cccs2)C(=O)/C(=C/c2cccs2)C1` (stereo not drawn), the “activity change, negative = inhibition” value was -10.2% (inactive).
As to `CC(c1ccccn1)N(C)C(=O)c1ccc2nc(Cc3cccc(Cl)c3)oc2c1` (stereo not drawn), the “activity change, negative = inhibition” value was 1.45% (inactive).
`O=C(CCN1C(=O)[C@H]2CC=CC[C@H]2C1=O)NCc1nc(-c2ccccc2)no1`: the “activity change, negative = inhibition” value was 8.53% (inactive).
With `Cc1scc(C(=O)NNC(=S)NCC(C)C)c1C`, the Potency was 1780 nM (active).
For `CCCNC(=O)c1c(N)n(-c2ccc(S(N)(=O)=O)cc2)c2nc3ccccc3nc12`, the Potency was 12600 nM (active).
With `COc1ccc(OC)c(C(C)NC(=S)Nc2ccc(S(=O)(=O)Nc3ncccn3)cc2)c1` (stereo not drawn), the “activity change, negative = inhibition” value was -20% (inactive).
Turning to `COCCN(CCOC)C(=S)Nc1ccccc1Cl`, the “activity change, negative = inhibition” value was -20.1% (inactive).
As to `CC(NC(=O)Cn1cc(C(F)(F)F)cc(Cl)c1=O)c1ccccc1` (stereo not drawn), the “activity change, negative = inhibition” value was -10.7% (inactive).
With `COc1cccc(NC(=O)C2C(c3ccccc3)C2(Cl)Cl)c1` (stereo not drawn), the “activity change, negative = inhibition” value was 27.3% (inactive).
As for `C(=N\Nc1ccc2ccccc2n1)/c1ccc2c(c1)OCO2`, the Potency is 8910 nM (active).
On to `COc1cc(/C=N/NC(=O)CNC(=O)c2ccncc2)ccc1OC(C)=O`, for which the “activity change, negative = inhibition” value is 5.03% (inactive).
Same read-out and setting: then `COc1cccc(NS(=O)(=O)c2ccc3[nH]cc(C(=O)NCCCOC(C)C)c(=O)c3c2)c1`, with 37.7% (inactive).
As for `O=C(CN1C(=O)CSC1=O)N1CCCC(Nc2ccc(F)cc2)C1` (stereo not drawn), the “activity change, negative = inhibition” value was 18% (inactive).
As to `COc1ccc2[nH]c(=S)cc(C)c2c1`, the Potency is 7080 nM (active).
Turning to `Cc1ccc(N(Cc2cc3ccccc3[nH]c2=O)C(=O)c2cccs2)cc1`, the “activity change, negative = inhibition” value is 15.8% (inactive).
With `COc1ccccc1OCCn1c(SCC(N)=O)nc2ccccc21`, the “activity change, negative = inhibition” value is 17.5% (inactive).
Regarding `COc1ccccc1-n1c(-c2cc(-c3ccco3)[nH]n2)n[nH]c1=S`, the “activity change, negative = inhibition” value is -40.9% (inactive).
For the molecule `Cc1cccc(-c2nc(CS(=O)CC(=O)NC(C)CCc3ccccc3)c(C)o2)c1` (stereo not drawn), the “activity change, negative = inhibition” value is 43.4% (inactive).
The same measure, in the same setting: then `CCCc1[nH]nc2c1C(c1c(C)nn(-c3ccccc3)c1Cl)C(C#N)=C(N)O2` (stereo not drawn), with 33.4% (inactive); and `COc1ccccc1OC(C)C(=O)Nc1ccc(S(=O)(=O)Nc2nccs2)cc1` (stereo not drawn), with 18.7% (inactive).
In the case of `Cc1ccc(OCC(=O)NNC(=S)NCc2ccccc2)cc1`, the Potency was 1260 nM (active).
In the case of `C/C(=N\NC(=O)c1ccoc1C)c1ccccc1O`, the Potency is 158 nM (active).
